# Screening results as filed in PubChem.
# Shown is part of a subset that was picked to be rich in hits.
# PKM2 inhibitor – blocks activity of human pyruvate kinase M2; P14618; purified PKM2, ATP generation, Kinase-Glo luminescence; Potency, µM (doses to about 57.5 µM), without a hit: at the top dose activity change, negative = inhibition, usual class: inhibitors; 0.058% of 260,000 active; further: potency means the concentration at half of the fitted maximal effect; nearly all actives have a fitted effect of over 60% in size
# Target sequence (P14618 whole entry, looked up): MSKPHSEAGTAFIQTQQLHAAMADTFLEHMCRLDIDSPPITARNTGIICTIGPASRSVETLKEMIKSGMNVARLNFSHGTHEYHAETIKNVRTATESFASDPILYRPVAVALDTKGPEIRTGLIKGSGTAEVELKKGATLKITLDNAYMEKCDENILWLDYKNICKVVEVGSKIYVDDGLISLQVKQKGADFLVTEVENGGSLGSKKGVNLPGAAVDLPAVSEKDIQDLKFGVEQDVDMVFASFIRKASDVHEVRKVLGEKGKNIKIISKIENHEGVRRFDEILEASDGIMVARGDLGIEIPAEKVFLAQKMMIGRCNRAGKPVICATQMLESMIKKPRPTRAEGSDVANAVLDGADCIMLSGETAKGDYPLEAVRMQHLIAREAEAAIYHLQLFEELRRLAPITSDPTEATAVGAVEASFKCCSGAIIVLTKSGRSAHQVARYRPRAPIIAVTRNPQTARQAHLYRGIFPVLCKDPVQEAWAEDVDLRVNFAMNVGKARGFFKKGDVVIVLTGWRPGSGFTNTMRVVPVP
#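 Enzyme run at intermediate activity with final 0.1 mM ADP, 0.5 mM PEP (50 mM imidazole pH7.2, 50 mM KCl, 7 mM MgCl2), incubated 1 h at r.t. ATP formed read by Kinase-Glo luminescence, normalized to no-enzyme (full inhibition) and uninhibited wells.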
# PKM2 inh dose – PKM2 (human) inhibition, concentration-response confirmation; shares compounds with PKM2 inhibitor; purified hPK-M2, Kinase-Glo ATP luminescence, 1 h; Potency, µM (titrated, usually from 57.5 µM), for inactives: top-dose activity change, negative = inhibition, hits mostly inhibitors; 50% of 55 active; AID 2263
# FLuc counter – counter-screen for pyruvate kinase M2 inhibitors: firefly luciferase inhibition; AID 2265; Kinase-Glo firefly luciferase, luminescence, 8 min; shares compounds with PKM2 inhibitor; 30% of 55 active; Potency, µM (highest dose often 57.5 µM), inactives show top-dose activity, negative = inhibition, most hits filed as inhibitors
# PKM2 LDH couple – PKM2 (human) inhibition, NADH coupled readout; AID 2267; Potency, µM (top dose mostly 57.5 µM), for inactives: at the top dose activity change, negative = inhibition, usual class: inhibitors; shares compounds with PKM2 inhibitor; purified hPK-M2, LDH-coupled NADH fluorescence kinetic; 55 tested, under 10 active
# An asterisk follows results filed as active; u = inconclusive; x = no result given. The call rests on the fitted dose curve; in most records, active means well fitted curve in the direction sought with a large enough effect; inconclusive means small, poorly fitted or top-dose-only effect, or another doubt; inactive means no such curve, though single readings can be large; an effect the other way counts as inactive or inconclusive.
SMILES,PKM2 inhibitor,others
Cc1ccc(CNC(=O)CCc2nnc(Cc3ccc(-c4ccccc4)cc3)o2)o1,49.3%,
O=c1c2sccc2nc(SCc2ccc([N+](=O)[O-])cc2)n1Cc1ccccn1,38.8%,
Cc1cc(NC(=O)C2CCCCC2)ncc1NC(=O)c1ccccn1,52.5%,
Cc1ccc2nc(-c3ccc(C)o3)c(Nc3ccc(Cl)cc3)n2c1,x,PKM2 inh dose=20.7%;FLuc counter=-1.4%;PKM2 LDH couple=u
O=C(COC(=O)c1cccs1)c1ccc2c(c1)OCCO2,28.2µM*,
O=C(Nc1ccc2c(c1)OCCO2)c1ccccn1,14.1µM*,
CC(=O)c1c(C)[nH]c(C(=O)Nc2ccc(C)cc2Br)c1C,58.5%,
Cc1ccc(-c2nc3ncccn3c2Nc2ccccc2C)o1,68.9%,
O=C1C(Cl)=C(Nc2ccccc2O)C(=O)N1CCc1ccccc1,45.7%,
Cc1cc2c(cc1S(=O)(=O)Nc1cccc(F)c1)n(C)c(=O)c(=O)n2C,101.6%,
N#Cc1nccnc1S(=O)(=O)c1cccs1,53.0%,
CCN(CC)S(=O)(=O)c1cccc(NC(=O)c2ccc(Sc3nncn3C)c([N+](=O)[O-])c2)c1,88.0%,
O=C(COC(=O)c1ccc(NS(=O)(=O)c2ccc3c(c2)OCCO3)cc1)NC1CC1,43.2%,
O=C(NC(=O)c1ccccc1)Nc1ccccn1,5.01µM*,PKM2 inh dose=11.6µM*;FLuc counter=5.17µM*;PKM2 LDH couple=-2.1%
Cc1cccc(NS(=O)(=O)c2cc3c(cc2C)n(C)c(=O)c(=O)n3C)c1,84.6%,
COc1cc(S(=O)(=O)Nc2cccc(C)c2)ccc1NC(=O)c1ccncc1,39.3%,
COc1ccc(CN2CCN(C(=O)CC(C)C)CC2)cc1,49.1%,
Cc1cc(C)n2nc(CNS(=O)(=O)c3ccc(F)c(C)c3)nc2n1,61.0%,
COc1ccc(C2=CC(=O)C=CC2=O)cc1,17.8µM*,
COC(=O)c1cc2c(C(F)(F)F)nn(C)c2s1,48.0%,
COCCCn1c(SCC(=O)Nc2ccc(NC(=O)c3ccco3)c(OC)c2)nc2ccccc2c1=O,-0.7%,
Cc1nn(-c2nc3ccccc3[nH]2)c(=O)c2ccccc12,15.8µM*,
O=C(CCC(=O)N1CCN(S(=O)(=O)c2ccc3ccccc3c2)CC1)NCC(F)(F)F,49.2%,
Cc1ccc(CCC(=O)Nc2nccs2)o1,89.6%,
Cc1ccc(C(=O)N2CC(=O)NC(=O)C2)cc1,-3.0%,
SMILES,PKM2 inhibitor,others
COc1cccc(NC(=O)CSc2nnc3cc(C)nc(N)n23)c1,134.8%,
CC(NC(=O)/C=C/c1ccco1)c1nc2ccccc2n1Cc1cccc(Cl)c1 (stereo unspecified),40.4%,
CC(=C\C(=O)O)/C(=C/c1ccc(C)o1)C(=O)O,35.6%,
COc1ccc(-n2c(=O)c3c4c(sc3n(CC(N)=O)c2=O)CCCCC4)cc1,-1.1%,
Cc1nc(N=Nc2ccc(O)cc2)n[nH]1,12.6µM*,
O=C(/C=C\c1ccco1)c1ccc(NC(=O)c2ccco2)cc1,49.6%,
COc1c(O)c(O)cc2c1oc1c3ccccc3oc(=O)c21,38.5%,
C/C(=C\c1ccc(C)o1)C(=O)c1c(C)cc(C)[nH]c1=O,66.0%,
CC(Sc1ccc([N+](=O)[O-])cn1)C(=O)Nc1nccs1 (stereo unspecified),101.7%,
CC(C)C(NC(=O)c1ccc(C(C)(C)C)cc1)C(=O)Nc1cccc(S(N)(=O)=O)c1 (stereo unspecified),105.7%,
CCOc1ccc(OCC(=O)Nc2nccs2)cc1,10µM*,PKM2 inh dose=10.3µM*;FLuc counter=u;PKM2 LDH couple=-1.6%
COc1cc(C(=S)N2CCN(c3ccccc3Cl)CC2)cc(O)c1O,130.4%,
CN(Cc1ccon1)Cc1cn(C)nc1-c1cccc(Cl)c1,10µM*,PKM2 inh dose=5.9%;FLuc counter=-0.6%;PKM2 LDH couple=-9.2%
Oc1cc2c(cc1CN1CCc3ccccc3C1)OCO2,32.3%,
O=C(COc1ccc(Cl)cc1Cl)Nc1ccccn1,14.1µM*,
CCOC(=O)C(Cc1ccccc1)C(=O)Nc1nccs1 (stereo unspecified),44.9%,
Cc1cc(NC(=O)c2ccco2)ccc1NC(=O)c1ccco1,14.1µM*,
O=C(NCc1nnc2c(C(F)(F)F)cc(Cl)cn12)c1ccco1,64.2%,
COc1ccc2nc(NC(=O)CCNC(=O)c3ccccc3Cl)sc2c1,-0.1%,
CN(CC1CCCN(CCc2cccc(C(F)(F)F)c2)C1)C(=O)c1cc2ccccc2o1 (stereo unspecified),38.1%,
Cc1cccc(NS(=O)(=O)c2cc3c(cc2C)NC(=O)CO3)c1,89.4%,
CC(=O)Nc1ccc(N(C(=O)c2ccco2)C(C(=O)NC2CCCC2)c2ccc(N3CCOCC3)cc2)cc1 (stereo unspecified),56.3%,
O=C(CC(Nc1ccc(F)cc1)C(=O)OCC(=O)c1cccs1)c1ccccc1 (stereo unspecified),42.5%,
Cc1cc(C)c(NC(=O)NC(=O)c2cccc(F)c2)c(C)n1,30.6%,
Cn1ncc([N+](=O)[O-])c1C(=O)Nc1ccc(-c2ccccc2)cc1,31.1%,
SMILES,PKM2 inhibitor,others
COc1ccc(S(=O)(=O)/N=C2/C=CC(=O)C(C)=C2C)cc1,38.5%,
O=C(O)C1Nc2c(O)cc(Cl)c([N+](=O)[O-])c2C2C=CCC12 (stereo unspecified),21.8%,
O=C(N/N=C/c1ccc(-c2ccc(Cl)c(C(=O)O)c2)o1)c1cc2c(ccc3ccccc32)o1,44.1%,
COc1ccc(C(=O)N=c2nc3ccccn3s2)cc1,7.94µM*,PKM2 inh dose=13µM*;FLuc counter=5.17µM*;PKM2 LDH couple=-5.0%
Cc1ccc(NC(=O)c2cc(N3C(=O)C=CC3=O)ccc2Cl)cc1C,84.6%,
Cc1ccc(-c2cc(-c3ccc(Cl)cc3)c(C#N)c(N)n2)o1,58.3%,
O=C(N/N=C/c1ccncc1)c1cc([N+](=O)[O-])cc([N+](=O)[O-])c1O,31.3%,
O=C1c2cccnc2C(Nc2ccccc2Br)N1Cc1ccco1 (stereo unspecified),30.8%,
c1ccc2[nH]c(CSc3nnc(-c4ccncc4)o3)nc2c1,134.3%,
COc1ccc(-c2nc3ccccn3c2Nc2ccccc2C)cc1,x,PKM2 inh dose=u;FLuc counter=-0.3%;PKM2 LDH couple=-27.6%
COc1cc([N+](=O)[O-])ccc1NC(=O)CSc1nccn1C,91.4%,
Cc1ccc(-c2nn(-c3ccccc3)cc2C2SCC(=O)N2Cc2ccccc2)o1 (stereo unspecified),40.3%,
O=C(O)CCn1cc(C2CC(c3ccccc3)=NN2c2ccccc2)c(-c2ccccc2)n1 (stereo unspecified),35.4%,
COCCNC(=O)C(c1ccc(Cl)cc1)N(C(=O)Cn1nnc2ccccc21)c1cccnc1 (stereo unspecified),77.0%,
CCOc1ccc2nc(SCC(=O)Nc3cc(C)on3)c(C)cc2c1,52.9%,
O=C(CSc1nc2ccc(Cl)cc2[nH]1)c1cccs1,52.6%,
Cc1cc(NC(=O)c2ccccc2)ncc1NC(=O)c1ccco1,u,PKM2 inh dose=16.3µM*;FLuc counter=u;PKM2 LDH couple=-13.0%
COc1ccc(S(=O)(=O)N2CCc3cc(OC)c(OC)cc3C2)cc1,91.3%,
CCN(CC)c1ccc(/C=C2\SC(=O)N(C(C)C)C2=O)o1,98.2%,
O=[N+]([O-])c1ccc(Sc2nnnn2-c2ccccc2)nc1,64.2%,
